Compounds without any hit were thinned out: in the full panel of roughly 79,000, 15% have a hit. The source made the active and inactive calls. No stated cut-off is given here; in the data, active means growth inhibition above about 70%; inactive means the rest.
How the values were obtained:
[1] = NCI Yeast Anticancer Drug Screen. Data for the rad50 strain (AID 155);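 further: 0% = growth of vehicle-only cultures of the same strain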; settings: S. cerevisiae rad50 strain growth inhibition, stronger effect = higher value
Method in brief: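 Vehicle-treated cultures provide the reference for the growth inhibition reported for compound-exposed, repair-deficient yeast.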

[2] = NCI Yeast Anticancer Drug Screen. Data for the mec2-1 strain (AID 157); settings: S. cerevisiae mec2-1 strain, stronger effect = higher value
Method in brief: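 Cells of the genetically defined mec2-1 yeast strain are incubated with test compound. Inhibition of growth is calculated against vehicle-treated controls.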

[3] = NCI Yeast Anticancer Drug Screen. Data for the sgs1 mgt1 strain (AID 161);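 further: 0% = growth of cultures given vehicle only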; settings: S. cerevisiae sgs1 mgt1 strain, stronger effect = higher value
Method in brief: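 Genetically altered yeast, compound exposure, growth inhibition relative to vehicle.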

[4] = NCI Yeast Anticancer Drug Screen. Data for the cln2 rad14 strain (AID 165);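 further: 0% = growth equal to vehicle treated cultures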; settings: S. cerevisiae cln2 rad14 strain, stronger effect = higher value
Method in brief: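 The screen exposed genetically defined yeast (cln2 rad14) to test compounds and scored growth inhibition relative to vehicle-treated controls.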

[5] = NCI Yeast Anticancer Drug Screen. Data for the bub3 strain (AID 167); settings: S. cerevisiae bub3 mutant strain, stronger effect = higher value
Method in brief: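 Mutant yeast screening strain plus compound; vehicle-treated cultures serve as the 0% inhibition reference.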

[6] = NCI Yeast Anticancer Drug Screen. Data for the mlh1 rad18 strain (AID 175); settings: S. cerevisiae mlh1 rad18 strain growth inhibition, stronger effect = higher value
Method in brief: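 Compound-treated yeast growth, normalised to vehicle controls. Strain bears defined DNA repair mutations.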

[7] = at 5.0 µM (retest, dose inferred, filed as 0.5)
[8] = at 50.0 µM (retest, dose inferred, filed as 5.0)

Measured: growth inhibition

C#CCNC(C)(C)C
inactive: [1]; [7] 1% | [1]; [8] 4% | [2]; [7] -5% | [2]; [8] 1% | [3]; [7] -2% | [3]; [8] -3% | [4]; [7] -3% | [4]; [8] 2% | [5]; [7] 3% | [5]; [8] -2% | [6]; [7] -1% | [6]; [8] 1%
active: [1]; at 50.0 µM 98.5% | [2]; at 50.0 µM 99.4% | [3]; at 50.0 µM 86% | [4]; at 50.0 µM 98.7% | [5]; at 50.0 µM 99.7% | [6]; at 50.0 µM 99.1%

CN(C)CC(O)c1cc(-c2ccc(Cl)cc2)nc2c(Cl)cc(Cl)cc12 (stereo not given)
inactive: [1]; [7] 11% | [2]; [7] 12% | [3]; [7] 41% | [4]; [7] 9% | [5]; [7] 8% | [6]; [7] 46%
active: [1]; [8] 99% | [1]; at 50.0 µM 99.2% | [2]; [8] 99% | [2]; at 50.0 µM 99.4% | [3]; [8] 99% | [3]; at 50.0 µM 99.5% | [4]; [8] 97% | [4]; at 50.0 µM 99.3% | [5]; [8] 99% | [5]; at 50.0 µM 99.5% | [6]; [8] 99% | [6]; at 50.0 µM 99.4%

O=[N+]([O-])c1ccc(Sc2ccsc2)c([N+](=O)[O-])c1
active: [1]; [8] 79% | [2]; [8] 87% | [3]; [8] 93% | [5]; [8] 86% | [6]; [8] 96% | [6]; at 50.0 µM 78.8%
inactive: [1]; [7] 4% | [1]; at 50.0 µM 46.5% | [2]; [7] 14% | [2]; at 50.0 µM 34.5% | [3]; [7] 21% | [3]; at 50.0 µM 48.5% | [4]; [7] 4% | [4]; [8] 61% | [4]; at 50.0 µM 31.8% | [5]; [7] 11% | [5]; at 50.0 µM 41.5% | [6]; [7] 45%

S=C(N/N=C/c1ccccn1)N1CC2CCC(CC2)C1
active: [1]; [7] 99% | [1]; [8] 100% | [1]; at 50.0 µM 90.2% | [2]; [7] 99% | [2]; [8] 100% | [2]; at 50.0 µM 93.5% | [3]; [7] 98% | [3]; [8] 99% | [3]; at 50.0 µM 92% | [4]; [7] 97% | [4]; [8] 100% | [4]; at 50.0 µM 93.2% | [5]; [7] 99% | [5]; [8] 99% | [5]; at 50.0 µM 92.7% | [6]; [7] 99% | [6]; [8] 99% | [6]; at 50.0 µM 89.7%

[C-]#[N+]C(C)(c1ccccc1)c1ccccc1
active: [1]; [8] 70% | [1]; at 50.0 µM 95.5% | [2]; at 50.0 µM 93.2% | [3]; [8] 79% | [3]; at 50.0 µM 95.5% | [4]; at 50.0 µM 90.1% | [5]; [8] 80% | [5]; at 50.0 µM 94.2% | [6]; [8] 76% | [6]; at 50.0 µM 94.4%
inactive: [1]; [7] -117% | [2]; [7] -34% | [2]; [8] 47% | [3]; [7] -48% | [4]; [7] -59% | [4]; [8] 47% | [5]; [7] -45% | [6]; [7] -101%

CC(C)C12CCC3(CCC4C(C)(C(=O)O)CCCC4(C)C3C1)C(CN)C2 (stereo not given)
active: [1]; [8] 98% | [1]; at 50.0 µM 97.3% | [2]; [8] 98% | [2]; at 50.0 µM 95.5% | [3]; [8] 95% | [3]; at 50.0 µM 94.9% | [4]; [8] 98% | [4]; at 50.0 µM 97.8% | [5]; [8] 98% | [5]; at 50.0 µM 96% | [6]; [8] 98% | [6]; at 50.0 µM 93.3%
inactive: [1]; [7] 3% | [2]; [7] 9% | [3]; [7] 17% | [4]; [7] -20% | [5]; [7] -4% | [6]; [7] 6%

C/C(=N\N(C)C(=S)Nc1ccccc1)c1ccccn1
inactive: [1]; [7] -2% | [1]; [8] 11% | [2]; [7] -4% | [2]; [8] 9% | [2]; at 50.0 µM 63.2% | [3]; [7] -6% | [3]; [8] 22% | [4]; [7] -5% | [4]; [8] -18% | [4]; at 50.0 µM 54.9% | [5]; [7] -12% | [5]; [8] 36% | [6]; [7] -10% | [6]; [8] 65% | [6]; at 50.0 µM 61.8%
active: [1]; at 50.0 µM 93.5% | [3]; at 50.0 µM 71.7% | [5]; at 50.0 µM 82%

CCN(CC)CC(O)CNc1cc(C)nc(/N=C(\N)Nc2ccc(Cl)c(Cl)c2)n1 (stereo not given)
active: [1]; at 50.0 µM 88.8% | [3]; at 50.0 µM 87% | [6]; [8] 86% | [6]; at 50.0 µM 81.2%
inactive: [1]; [7] 0% | [1]; [8] 64% | [2]; [7] -21% | [2]; [8] 34% | [2]; at 50.0 µM 57.3% | [3]; [7] -11% | [3]; [8] 54% | [4]; [7] -3% | [4]; [8] 19% | [4]; at 50.0 µM 31.7% | [5]; [7] -2% | [5]; [8] 30% | [5]; at 50.0 µM 34.2% | [6]; [7] 12%

N#C/C(=C\c1ccc(Cl)cc1Cl)C(N)=S
active: [1]; [8] 78% | [1]; at 50.0 µM 94.7% | [2]; [8] 88% | [2]; at 50.0 µM 95.2% | [3]; [8] 93% | [3]; at 50.0 µM 98.5% | [4]; [8] 82% | [4]; at 50.0 µM 86.8% | [5]; [8] 79% | [5]; at 50.0 µM 89.1% | [6]; [8] 93% | [6]; at 50.0 µM 95.7%
inactive: [1]; [7] -3% | [2]; [7] -4% | [3]; [7] -2% | [4]; [7] -12% | [5]; [7] -9% | [6]; [7] -11%

CCCCCCCCCCCCCCN1CCSCC1
inactive: [1]; [7] 6% | [1]; [8] 18% | [2]; [7] 3% | [2]; [8] 14% | [3]; [7] 4% | [3]; [8] 1% | [4]; [7] 5% | [4]; [8] 14% | [5]; [7] 9% | [5]; [8] 21% | [6]; [7] 5% | [6]; [8] 12%
active: [1]; at 50.0 µM 98.5% | [2]; at 50.0 µM 96% | [3]; at 50.0 µM 99% | [4]; at 50.0 µM 98.6% | [5]; at 50.0 µM 99% | [6]; at 50.0 µM 98.8%
